Laboratory results reported in PubChem BioAssay (NCI).
This is part of a sample that, as a whole, favours compounds with a hit. Of some 79,000 tested, about 15% had one in any assay. Values without a mark were called inactive. The source made the active and inactive calls. Cut-off read from the data, not from the text of the source: active = growth inhibition above about 70%; inactive = the rest.

Key:
[1] = NCI Yeast Anticancer Drug Screen. Data for the rad50 strain (AID 155);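 note: 0% = growth of vehicle-only cultures of the same strain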; settings: S. cerevisiae rad50 strain growth inhibition, stronger effect = higher value
Summary of the method: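 DNA repair mutant yeast, compound exposure, growth read-out; inhibition is taken relative to vehicle.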

[2] = NCI Yeast Anticancer Drug Screen. Data for the mec2-1 strain (AID 157); settings: S. cerevisiae mec2-1 strain, stronger effect = higher value
Summary of the method: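 mec2-1 yeast strain, carrying an alteration in DNA damage repair or cell cycle control, was exposed to compounds; growth inhibition was measured relative to vehicle-treated controls.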

[3] = NCI Yeast Anticancer Drug Screen. Data for the sgs1 mgt1 strain (AID 161);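 note: 0% = growth of cultures given vehicle only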; settings: S. cerevisiae sgs1 mgt1 strain, stronger effect = higher value
Summary of the method: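 Yeast cells carrying a defined DNA-repair defect were exposed to test compounds. Growth inhibition was measured relative to vehicle-treated controls.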

[4] = NCI Yeast Anticancer Drug Screen. Data for the cln2 rad14 strain (AID 165);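 note: 0% = growth equal to vehicle treated cultures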; settings: S. cerevisiae cln2 rad14 strain, stronger effect = higher value
Summary of the method: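 Yeast carrying cln2 and rad14 alterations (cell cycle control and DNA damage repair) were exposed to compounds. Growth inhibition was measured against vehicle-treated controls.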

[5] = NCI Yeast Anticancer Drug Screen. Data for the bub3 strain (AID 167); settings: S. cerevisiae bub3 mutant strain, stronger effect = higher value
Summary of the method: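 In this screen, a yeast mutant lacking normal mitotic checkpoint function is challenged with compound. Relative growth versus vehicle gives the inhibition value.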

[6] = NCI Yeast Anticancer Drug Screen. Data for the mlh1 rad18 strain (AID 175); settings: S. cerevisiae mlh1 rad18 strain growth inhibition, stronger effect = higher value
Summary of the method: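 Growth inhibition of the yeast strain was measured after compound exposure and expressed relative to vehicle-treated controls. The strain carries defined defects in DNA damage repair.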

[7] = at 5.0 µM (retest, dose inferred, filed as 0.5)
[8] = at 50.0 µM (retest, dose inferred, filed as 5.0)

In the case of `Cc1ccc(C(CN(C)C)C(=O)c2ccccc2)cc1C` (configuration not stated), the growth inhibition [1, 7] is reported as -4%, the growth inhibition [1, 8] is reported as 97% (active) and the growth inhibition ([1]; at 50.0 µM) is reported as 4.8%. For the same compound, the growth inhibition [2, 7] was -2%, the growth inhibition [2, 8] was 97% (active) and the growth inhibition ([2]; at 50.0 µM) was 3.35%. The growth inhibition [3, 7] was -4%, the growth inhibition [3, 8] was 93% (active) and the growth inhibition ([3]; at 50.0 µM) was 36.3%. It also gave a growth inhibition [4, 7] of -3%, a growth inhibition [4, 8] of 42% and a growth inhibition ([4]; at 50.0 µM) of -23.6%. The growth inhibition [5, 7] was -2%, the growth inhibition [5, 8] was 97% (active) and the growth inhibition ([5]; at 50.0 µM) was 69.4%. The growth inhibition [6, 7] was -6%, the growth inhibition [6, 8] was 98% (active) and the growth inhibition ([6]; at 50.0 µM) was 27.4%.

Compound `COc1ccc(COCCOCc2nc(C#N)c(N)o2)cc1` has a growth inhibition [1, 7] of 16%, a growth inhibition [1, 8] of 8% and a growth inhibition ([1]; at 50.0 µM) of 43.3%. The growth inhibition [2, 7] was 13%, the growth inhibition [2, 8] was 9% and the growth inhibition ([2]; at 50.0 µM) was 12.1%. The growth inhibition [3, 7] was 16%, the growth inhibition [3, 8] was 5% and the growth inhibition ([3]; at 50.0 µM) was -25.1%. For the same compound, the growth inhibition [4, 7] was 16%, the growth inhibition [4, 8] was 11% and the growth inhibition ([4]; at 50.0 µM) was -16.8%. For the same compound, the growth inhibition [5, 7] was 22%, the growth inhibition [5, 8] was 12% and the growth inhibition ([5]; at 50.0 µM) was -31.7%. The growth inhibition [6, 7] was 10%, the growth inhibition [6, 8] was 4% and the growth inhibition ([6]; at 50.0 µM) was -1.6%.

With `Cc1c(C)c(C)c(C(=O)c2ccccc2C(=O)NCCSC(C)(C)C)c(C)c1C` the growth inhibition [1, 7] was 42%, the growth inhibition [1, 8] was 49% and the growth inhibition ([1]; at 50.0 µM) was 82.6% (active). It also gave a growth inhibition [2, 7] of 45%, a growth inhibition [2, 8] of 60% and a growth inhibition ([2]; at 50.0 µM) of 67.6%. For the same compound, the growth inhibition [3, 7] was -15%, the growth inhibition [3, 8] was -31% and the growth inhibition ([3]; at 50.0 µM) was 83.3% (active). The growth inhibition [4, 7] was 53%, the growth inhibition [4, 8] was 41% and the growth inhibition ([4]; at 50.0 µM) was 76.6% (active). For the same compound, the growth inhibition [5, 7] was 44%, the growth inhibition [5, 8] was 33% and the growth inhibition ([5]; at 50.0 µM) was 82.4% (active). For the same compound, the growth inhibition [6, 7] was 47%, the growth inhibition [6, 8] was 55% and the growth inhibition ([6]; at 50.0 µM) was 84.3% (active).

For `O=c1cccccc1[O-].O=c1cccccc1[O-].O=c1cccccc1[O-].[Ce+3]`, the growth inhibition [1, 7] was 31%, the growth inhibition [1, 8] was 31% and the growth inhibition ([1]; at 50.0 µM) was 90% (active). For the same compound, the growth inhibition [2, 7] was 20%, the growth inhibition [2, 8] was 20% and the growth inhibition ([2]; at 50.0 µM) was 92% (active). The growth inhibition [3, 7] was 13%, the growth inhibition [3, 8] was 13% and the growth inhibition ([3]; at 50.0 µM) was 85% (active). For the same compound, the growth inhibition [4, 7] was 16%, the growth inhibition [4, 8] was 16% and the growth inhibition ([4]; at 50.0 µM) was 90.4% (active). For the same compound, the growth inhibition [5, 7] was 10%, the growth inhibition [5, 8] was 10% and the growth inhibition ([5]; at 50.0 µM) was 91.2% (active). For the same compound, the growth inhibition [6, 7] was 26%, the growth inhibition [6, 8] was 26% and the growth inhibition ([6]; at 50.0 µM) was 88.5% (active).

For `Clc1ccc(CSCCc2ccncc2)cc1Cl`, the growth inhibition [1, 7] was -5%, the growth inhibition [1, 8] was 98% (active) and the growth inhibition ([1]; at 50.0 µM) was 98.7% (active). The growth inhibition [2, 7] was 0%, the growth inhibition [2, 8] was 96% (active) and the growth inhibition ([2]; at 50.0 µM) was 99% (active). For the same compound, the growth inhibition [3, 7] was 5%, the growth inhibition [3, 8] was 97% (active) and the growth inhibition ([3]; at 50.0 µM) was 97.5% (active). For the same compound, the growth inhibition [4, 7] was -19%, the growth inhibition [4, 8] was 95% (active) and the growth inhibition ([4]; at 50.0 µM) was 97.6% (active). The growth inhibition [5, 7] was 5%, the growth inhibition [5, 8] was 98% (active) and the growth inhibition ([5]; at 50.0 µM) was 98.2% (active). The growth inhibition [6, 7] was 4%, the growth inhibition [6, 8] was 97% (active) and the growth inhibition ([6]; at 50.0 µM) was 98.8% (active).

For `O=C1/C(=N/N=C(c2ccccc2)c2ccccc2)c2ccccc2-c2ccccc21`, the growth inhibition [1, 7] was 7%, the growth inhibition [1, 8] was 65% and the growth inhibition ([1]; at 50.0 µM) was 60.9%. For the same compound, the growth inhibition [2, 7] was 1%, the growth inhibition [2, 8] was 14% and the growth inhibition ([2]; at 50.0 µM) was 0.45%. It also gave a growth inhibition [3, 7] of -1%, a growth inhibition [3, 8] of 23% and a growth inhibition ([3]; at 50.0 µM) of -2.6%. For the same compound, the growth inhibition [4, 7] was 2%, the growth inhibition [4, 8] was -5% and the growth inhibition ([4]; at 50.0 µM) was 0.15%. For the same compound, the growth inhibition [5, 7] was 7%, the growth inhibition [5, 8] was 27% and the growth inhibition ([5]; at 50.0 µM) was 8.5%. For the same compound, the growth inhibition [6, 7] was 7%, the growth inhibition [6, 8] was 44% and the growth inhibition ([6]; at 50.0 µM) was 72.3% (active).

For `CC1=CC2OC3CC4OC(=O)/C=C/C=C/C(C(C)O)OCC(=O)C(C)CC(=O)OCC2(CC1)C4(C)C31CO1` (configuration not stated), the growth inhibition [1, 7] was 28%, the growth inhibition [1, 8] was 98% (active) and the growth inhibition ([1]; at 50.0 µM) was 90.8% (active). For the same compound, the growth inhibition [2, 7] was 26%, the growth inhibition [2, 8] was 99% (active) and the growth inhibition ([2]; at 50.0 µM) was 94% (active). The growth inhibition [3, 7] was 31%, the growth inhibition [3, 8] was 98% (active) and the growth inhibition ([3]; at 50.0 µM) was 91.8% (active). The growth inhibition [4, 7] was 72% (active), the growth inhibition [4, 8] was 99% (active) and the growth inhibition ([4]; at 50.0 µM) was 91.3% (active). For the same compound, the growth inhibition [5, 7] was 60%, the growth inhibition [5, 8] was 99% (active) and the growth inhibition ([5]; at 50.0 µM) was 91.8% (active). For the same compound, the growth inhibition [6, 7] was 65%, the growth inhibition [6, 8] was 99% (active) and the growth inhibition ([6]; at 50.0 µM) was 91.3% (active).

For `O=C1C(c2ccc([N+](=O)[O-])cc2)=C(Cl)C(=O)c2c(O)cccc21`, the growth inhibition [1, 7] was -30%, the growth inhibition [1, 8] was -22% and the growth inhibition ([1]; at 50.0 µM) was 71.2% (active). It also gave a growth inhibition [2, 7] of -3%, a growth inhibition [2, 8] of -9% and a growth inhibition ([2]; at 50.0 µM) of 45.1%. For the same compound, the growth inhibition [3, 7] was 0%, the growth inhibition [3, 8] was -19% and the growth inhibition ([3]; at 50.0 µM) was 27.8%. For the same compound, the growth inhibition [4, 7] was 8%, the growth inhibition [4, 8] was 0% and the growth inhibition ([4]; at 50.0 µM) was 1%. The growth inhibition [5, 7] was 3%, the growth inhibition [5, 8] was -37% and the growth inhibition ([5]; at 50.0 µM) was 69.2%. It also gave a growth inhibition [6, 7] of -14%, a growth inhibition [6, 8] of 0% and a growth inhibition ([6]; at 50.0 µM) of 45.4%.

In the case of `Nc1ccc(O)c2ccccc12`, the growth inhibition [1, 7] is reported as 19%, the growth inhibition [1, 8] is reported as 80% (active) and the growth inhibition ([1]; at 50.0 µM) is reported as 85.5% (active). The growth inhibition [2, 7] was -4%, the growth inhibition [2, 8] was 83% (active) and the growth inhibition ([2]; at 50.0 µM) was 63.8%. It also gave a growth inhibition [3, 7] of 7%, a growth inhibition [3, 8] of 63% and a growth inhibition ([3]; at 50.0 µM) of 68.3%. It also gave a growth inhibition [4, 7] of -10%, a growth inhibition [4, 8] of 8% and a growth inhibition ([4]; at 50.0 µM) of 10.1%. For the same compound, the growth inhibition [5, 7] was 7%, the growth inhibition [5, 8] was 93% (active) and the growth inhibition ([5]; at 50.0 µM) was 87.2% (active). The growth inhibition [6, 7] was 11%, the growth inhibition [6, 8] was 90% (active) and the growth inhibition ([6]; at 50.0 µM) was 91% (active).
